# Laboratory results: PubChem BioAssay (NCI)
# Several values for one entry are separate records, joined by “and”; a condition that tells them apart may be missing. Equal entries are not always repeated. The panel holds about 83,000 compounds, 20% with a hit somewhere; the sample as a whole holds those more often.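 48-hour exposure, single concentration, 96-well plates; percent growth endpoint where 0 means no net growth. Active: below 10.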 A number with no mark means an inactive call. Activity calls are given as the source filed them.
# Assays:
# Assay in all cases: NCI-60 one-dose screen, 48 h (100 = growth as untreated, 0 = no growth, -100 = all killed)
# Settings in all cases: 10 µM unless noted
# DU-145 prostate = tested on: DU-145 prostate
# K-562 leukemia = tested on: K-562 leukemia
# MALME-3M melanoma = tested on: MALME-3M melanoma
# MDA-MB-231 breast = tested on: MDA-MB-231 breast
# RXF 393 renal = tested on: RXF 393 renal
# SF-268 CNS = tested on: SF-268 CNS
# SF-295 CNS = tested on: SF-295 CNS
# SF-539 CNS = tested on: SF-539 CNS
# UACC-257 melanoma = tested on: UACC-257 melanoma
# M14 melanoma = tested on: M14 melanoma
SMILES,growth (DU-145 prostate),growth (K-562 leukemia),growth (MALME-3M melanoma),growth (MDA-MB-231 breast),growth (RXF 393 renal),growth (SF-268 CNS),growth (SF-295 CNS),growth (SF-539 CNS),growth (UACC-257 melanoma),growth (M14 melanoma)
NS(=O)(=O)c1ccc(C(=O)N=Nc2c(O)[nH]c3c(F)cccc23)cc1,113%,107%,95.9%,106%,97.3%,107%,103%,94.8%,103%,101%
Cc1ccc(S(=O)(=O)OC[C@@]2(C)CC[C@]3(C)CC[C@]4(C)C(=CC[C@@H]5[C@@]6(C)CCCNC(C)(C)[C@@H]6CC[C@]54C)[C@@H]3C2)cc1,-90.7% (active),-39.5% (active),-75.8% (active),-85.7% (active),-85.9% (active),-55.2% (active),85.6%,-93.2% (active),-58.7% (active),-68.5% (active)
COc1ccccc1/C=C1\COc2ccc(O)cc2C1=O,96.4%,6.88% (active),79.9%,121%,92.1%,83.9%,104%,92.5%,95.2%,77.8%
Cc1ccc(NC(=O)N/C(N)=N/c2nc(=O)c3ccccc3s2)cc1,108%,57%,93.9%,86%,99%,102%,101%,95.5%,103%,92.4%
COc1ccc(-c2ccc(-c3ccc(C(=N)N)cn3)s2)cc1Cl,-47% (active),-47.8% (active),-88% (active),-77.9% (active),64.5%,-30.5% (active),-80.9% (active),-93.5% (active),-60.8% (active),-81.7% (active)
Cn1cc(-c2csc(-c3c[nH]c4ccc(F)cc34)n2)c2cnccc21,-19.6% (active),-55.4% (active),-94.9% (active),-66.7% (active),-90.8% (active),-25.4% (active),-75.4% (active),-93.7% (active),-68.6% (active),-87% (active)
O=C(NCc1cccnc1)/C(=C\c1ccc(Br)cc1)S(=O)(=O)c1ccccc1,-86.8% (active),29.7%,-20.5% (active),-65.7% (active),-88% (active),-30.9% (active),13.9%,-59% (active),-20.5% (active),-41.1% (active)
COc1cc(C=O)ccc1Oc1ccc([N+](=O)[O-])cc1[N+](=O)[O-],110%,97.3%,114%,104%,111%,102%,108%,107%,90%,102%
N#C/C(=C\c1ccc(Br)cc1)n1nnc2c(F)cccc21,5.36% (active),12%,-2.35% (active),-10.6% (active),-57.9% (active),20.3%,24.7%,-7.82% (active),-10.7% (active),2.49% (active)
CCOC(=O)CCCn1c(-c2ccccc2)cc(-c2ccccc2)c(C#N)c1=O,97.1%,81.8%,108%,86.8%,79.2%,88.4%,69.2%,81.5%,90.5%,86.8%
Cn1cc(C2=C(c3cccc4ccccc34)C(=O)NC2=O)c2cc(Br)ccc21,110%,87.2%,143%,113%,102%,102%,102%,121%,138%,114%
CCCCC1COc2cccc3c2N1C=C/C3=C\C(=O)N(C)c1cccc(Cl)c1 (stereo not given),103%,91%,107%,103%,108%,97.9%,97.6%,104%,103%,102%
COCCn1cc(-c2nc(-c3cn(CCOC)c4ncccc34)cs2)c2ccccc21,97.1%,119%,88.6%,49%,76.1%,83.3%,91.4%,79.4%,88%,99.9%
CONC1=Nc2cc(NC(N)=NCc3ccccc3)c(N(C)C3CCCCC3)cc2OC1,72.6%,23.6%,78.6%,25.5%,41.2%,68.1%,83.3%,75.9%,89.5%,78.1%
CCNC(=S)n1nc(SC)c(C(=O)OCC)c1N,102%,85.5%,106%,92.5%,107%,92%,98.1%,93.1%,120%,107%
COc1cc(/C=N/NC(=O)CCN2c3ccccc3Sc3ccccc32)cc(OC)c1OC,97.4%,61.7%,93.3%,68.5%,85.8%,93.8%,74.3%,85.6%,92.7%,79.3%
CNC(=O)c1cc(Oc2ccc3nc(NC(=O)Nc4ccc(C(F)(F)F)cc4)sc3c2)ccn1,48.9%,76.3%,20.8%,63.5%,85.5%,65%,63.2%,82.2%,86.7%,35.8%
O=C(NCCCN1CCCCC1)c1ccc(-c2nc3ccc4[nH]ncc4c3c3c2CCCC3)cc1,51.3%,16.7%,70.8%,54.9%,28.5%,54.2%,55.3%,43.8%,97.2%,57.3%
CC1=CC=C(NC(=O)/C=C/c2ccccc2)CC1Nc1nccc(-c2cccnc2)n1 (stereo not given),30.9%,10.2%,45.2%,51.5%,0.475% (active),54%,44.1%,14%,8.14% (active),23.7%
CCN(CC)CC(=O)Nc1ccc2ncnc(Nc3ccc(Oc4cccc(F)c4)c(Cl)c3)c2c1,57%,2.08% (active),45.2%,49.3%,43.2%,58.8%,87.2%,83.5%,67.2%,-33.8% (active)
Cc1ccc(Nc2nc(-c3cc(O)c(C)c(C)c3O)cs2)cc1,97.3%,66.5%,109%,104%,99.3%,92.3%,101%,96.6%,104%,96.6%
Nc1ccc(-c2ccc(N)c(Br)c2)cc1Br,68.1%,22.4%,55.4%,51.8%,57.5%,44.3%,62.8%,29.5%,78.1%,26.9%
Nc1nc(Nc2cccnc2)sc1C(=O)c1ccccc1F,17.8%,66.5%,157%,83.1%,-42% (active),20.8%,34.9%,-3.32% (active),72.9%,59.2%
O=C(/C=C/c1ccccc1)c1cccs1,97.8% and 93.1%,106% and 71.2%,119%,111% and 109%,106% and 102%,98.4% and 98.3%,97.7% and 95.1%,105% and 111%,96.3% and 106%,98.1% and 112%
C=C(C)[C@@H]1CC[C@]2(C(=O)O)CC[C@]3(C)[C@H](CC[C@@H]4[C@@]5(C)CCC(N)C(C)(C)[C@@H]5CC[C@]43C)[C@@H]12 (stereo not given in full),33.1%,-28.2% (active),-61.3% (active),18.3%,81.3%,91.3%,73.7%,96.5%,93.2%,27.1%
